Drawing on PMC7862700, “An all-to-all approach to the identification of sequence-specific readers for epigenetic DNA modifications on cytosine”, this text covers binding signal for one sequence.

Common to all, as to experiment: DAPPL (digital affinity profiling via proximity ligation, sequencing); 10 mM Tris-HCl pH 7.5, 50 mM NaCl, 1 mM DTT, 4% glycerol, room temperature, 30 min; GST-TFs on glutathione beads, 16-mer random dsDNA library, 0.1% formaldehyde crosslink after washing; high values mean tight binding
One assay concerns the target T1, FLI1 (Homo sapiens, UniProt Q01543 1-452).
T1 sequence: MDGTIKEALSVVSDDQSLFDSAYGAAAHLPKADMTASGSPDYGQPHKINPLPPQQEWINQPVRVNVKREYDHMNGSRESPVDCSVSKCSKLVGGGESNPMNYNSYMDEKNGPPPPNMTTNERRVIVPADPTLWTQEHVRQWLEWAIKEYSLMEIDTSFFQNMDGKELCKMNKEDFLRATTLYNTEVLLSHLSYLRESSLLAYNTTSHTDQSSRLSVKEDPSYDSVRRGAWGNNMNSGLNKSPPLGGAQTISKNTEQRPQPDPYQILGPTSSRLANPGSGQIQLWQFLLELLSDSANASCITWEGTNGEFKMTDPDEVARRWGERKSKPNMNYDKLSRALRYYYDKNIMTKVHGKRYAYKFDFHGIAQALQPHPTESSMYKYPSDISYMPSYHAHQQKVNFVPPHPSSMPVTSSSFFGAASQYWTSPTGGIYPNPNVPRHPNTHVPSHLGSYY
Particulars: protein: recombinant; tags: N-terminal GST; dsDNA, one strand shown. In a few lines:
(§1)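 Yeast served to express human transcription factors as GST fusions, which were then captured on glutathione beads and labelled with DNA barcodes. Pooled with a tag-only sample, they were incubated with 200 nmole of a 16-mer random double-stranded DNA library for 30 min at room temperature in Tris/NaCl/DTT/glycerol buffer, washed, crosslinked with 0.1% formaldehyde, ligated by proximity, amplified by PCR and sequenced. Dividing each hexamer's read frequency for a factor by its frequency for the tag-only sample gives the binding signal.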

The target in another assay is T2, ELK1 (Homo sapiens, UniProt P19419 1-428).
T2 sequence: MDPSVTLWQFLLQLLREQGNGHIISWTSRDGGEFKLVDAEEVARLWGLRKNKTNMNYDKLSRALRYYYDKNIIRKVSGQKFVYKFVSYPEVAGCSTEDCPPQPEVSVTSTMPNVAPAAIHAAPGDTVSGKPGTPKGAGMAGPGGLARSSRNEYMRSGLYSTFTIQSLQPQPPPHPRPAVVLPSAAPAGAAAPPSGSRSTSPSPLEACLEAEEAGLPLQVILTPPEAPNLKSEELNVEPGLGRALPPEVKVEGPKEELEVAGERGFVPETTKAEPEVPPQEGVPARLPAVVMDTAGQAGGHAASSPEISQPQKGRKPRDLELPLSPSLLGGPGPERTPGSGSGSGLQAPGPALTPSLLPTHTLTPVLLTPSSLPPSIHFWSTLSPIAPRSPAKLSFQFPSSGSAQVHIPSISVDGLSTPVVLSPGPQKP
The following applies: protein: recombinant; tags: N-terminal GST; dsDNA, one strand shown. In short, it runs like this:
as §1

The next assay addresses T3, ERG (Homo sapiens, UniProt P11308 1-479).
T3 sequence: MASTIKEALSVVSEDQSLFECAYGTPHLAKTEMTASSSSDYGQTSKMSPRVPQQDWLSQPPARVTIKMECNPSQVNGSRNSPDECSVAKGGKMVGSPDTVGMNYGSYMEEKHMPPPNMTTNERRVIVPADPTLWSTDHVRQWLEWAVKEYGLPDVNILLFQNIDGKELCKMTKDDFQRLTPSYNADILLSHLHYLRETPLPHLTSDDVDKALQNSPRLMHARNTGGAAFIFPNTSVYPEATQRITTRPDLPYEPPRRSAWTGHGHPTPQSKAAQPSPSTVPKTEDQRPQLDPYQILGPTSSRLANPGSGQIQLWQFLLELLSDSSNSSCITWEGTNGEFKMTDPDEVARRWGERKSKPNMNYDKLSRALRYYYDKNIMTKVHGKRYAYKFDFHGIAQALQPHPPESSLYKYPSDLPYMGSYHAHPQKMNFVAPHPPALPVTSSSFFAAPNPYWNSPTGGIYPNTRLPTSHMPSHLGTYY
The following applies: protein: recombinant; tags: N-terminal GST; dsDNA, one strand shown. In a few lines: as §1

The target in the next assay is ELF1 (Homo sapiens, UniProt P32519 1-619). Particulars: protein: recombinant; tags: N-terminal GST; dsDNA, one strand shown. In a few lines: as §1
Chain of ELF1 (P32519 whole entry): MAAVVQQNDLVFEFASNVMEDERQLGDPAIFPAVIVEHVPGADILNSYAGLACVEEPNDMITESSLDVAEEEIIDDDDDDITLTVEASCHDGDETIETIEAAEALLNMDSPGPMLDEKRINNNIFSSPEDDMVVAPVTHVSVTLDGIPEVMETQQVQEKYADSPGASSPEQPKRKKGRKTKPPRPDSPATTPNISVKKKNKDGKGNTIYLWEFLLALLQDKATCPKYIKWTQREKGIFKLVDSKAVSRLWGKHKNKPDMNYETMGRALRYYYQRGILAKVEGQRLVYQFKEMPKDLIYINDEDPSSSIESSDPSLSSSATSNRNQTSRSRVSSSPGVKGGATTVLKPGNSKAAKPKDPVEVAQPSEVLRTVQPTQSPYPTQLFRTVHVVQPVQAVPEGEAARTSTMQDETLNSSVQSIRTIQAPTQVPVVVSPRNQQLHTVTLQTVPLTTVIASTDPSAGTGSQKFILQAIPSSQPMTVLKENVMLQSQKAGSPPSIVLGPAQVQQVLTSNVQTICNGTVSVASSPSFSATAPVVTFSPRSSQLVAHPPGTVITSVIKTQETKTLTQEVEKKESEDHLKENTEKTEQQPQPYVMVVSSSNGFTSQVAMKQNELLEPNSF
The target of the next assay is T4, EHF (Homo sapiens, UniProt Q9NZC4 1-300).
T4 sequence: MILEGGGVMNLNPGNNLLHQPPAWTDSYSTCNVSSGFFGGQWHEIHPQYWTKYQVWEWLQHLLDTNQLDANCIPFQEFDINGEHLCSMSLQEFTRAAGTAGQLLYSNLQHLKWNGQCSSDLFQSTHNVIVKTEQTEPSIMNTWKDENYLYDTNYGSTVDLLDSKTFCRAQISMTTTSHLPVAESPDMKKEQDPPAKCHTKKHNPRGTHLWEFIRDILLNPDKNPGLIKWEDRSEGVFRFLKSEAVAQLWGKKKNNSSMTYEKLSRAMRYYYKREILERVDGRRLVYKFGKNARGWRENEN
The following applies: protein: recombinant; tags: N-terminal GST; dsDNA, one strand shown. In short, it runs like this: as §1

A further assay concerns the target SPI1 (Homo sapiens, UniProt P17947 1-270). The following applies: protein: recombinant; tags: N-terminal GST; dsDNA, one strand shown. In a few lines:
as §1

The target of the next assay is SPIB (Homo sapiens, UniProt Q01892 1-262). Particulars: protein: recombinant; tags: N-terminal GST; dsDNA, one strand shown. In a few lines:
as §1

In a further assay the target is T5, ELK3 (Homo sapiens, UniProt P41970 1-407).
T5 sequence: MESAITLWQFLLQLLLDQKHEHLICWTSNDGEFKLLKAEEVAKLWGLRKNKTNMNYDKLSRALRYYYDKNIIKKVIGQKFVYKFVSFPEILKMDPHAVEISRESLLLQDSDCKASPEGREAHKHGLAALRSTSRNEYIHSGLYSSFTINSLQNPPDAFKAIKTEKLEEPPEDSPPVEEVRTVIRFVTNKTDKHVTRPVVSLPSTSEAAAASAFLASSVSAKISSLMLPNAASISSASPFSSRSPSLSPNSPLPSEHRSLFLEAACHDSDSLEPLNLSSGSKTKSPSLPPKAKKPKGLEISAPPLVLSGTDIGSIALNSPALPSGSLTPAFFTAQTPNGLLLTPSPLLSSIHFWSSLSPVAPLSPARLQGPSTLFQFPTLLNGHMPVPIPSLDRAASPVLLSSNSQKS
The following applies: protein: recombinant; tags: N-terminal GST; dsDNA, one strand shown. In a few lines: as §1

The next assay concerns the target T6, FEV (Homo sapiens, UniProt Q99581 1-238).
T6 sequence: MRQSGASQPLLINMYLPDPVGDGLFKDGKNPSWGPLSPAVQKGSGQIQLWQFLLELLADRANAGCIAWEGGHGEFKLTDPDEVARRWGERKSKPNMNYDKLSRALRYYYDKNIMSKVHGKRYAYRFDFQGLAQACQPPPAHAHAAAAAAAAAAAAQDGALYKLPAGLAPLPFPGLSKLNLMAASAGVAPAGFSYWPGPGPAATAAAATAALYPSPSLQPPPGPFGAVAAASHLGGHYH
The following applies: protein: recombinant; tags: N-terminal GST; dsDNA, one strand shown. In a few lines:
as §1

The target in a further assay is ETV5 (Homo sapiens, UniProt P41161 1-510). The following applies: protein: recombinant; tags: N-terminal GST; dsDNA, one strand shown. In a few lines:
as §1

A further assay deals with HSF1 (Homo sapiens, UniProt Q00613 1-529). Particulars: protein: recombinant; tags: N-terminal GST; chain copies: 3; dsDNA, one strand shown. In short, it runs like this: as §1
Chain of HSF1 (Q00613 whole entry): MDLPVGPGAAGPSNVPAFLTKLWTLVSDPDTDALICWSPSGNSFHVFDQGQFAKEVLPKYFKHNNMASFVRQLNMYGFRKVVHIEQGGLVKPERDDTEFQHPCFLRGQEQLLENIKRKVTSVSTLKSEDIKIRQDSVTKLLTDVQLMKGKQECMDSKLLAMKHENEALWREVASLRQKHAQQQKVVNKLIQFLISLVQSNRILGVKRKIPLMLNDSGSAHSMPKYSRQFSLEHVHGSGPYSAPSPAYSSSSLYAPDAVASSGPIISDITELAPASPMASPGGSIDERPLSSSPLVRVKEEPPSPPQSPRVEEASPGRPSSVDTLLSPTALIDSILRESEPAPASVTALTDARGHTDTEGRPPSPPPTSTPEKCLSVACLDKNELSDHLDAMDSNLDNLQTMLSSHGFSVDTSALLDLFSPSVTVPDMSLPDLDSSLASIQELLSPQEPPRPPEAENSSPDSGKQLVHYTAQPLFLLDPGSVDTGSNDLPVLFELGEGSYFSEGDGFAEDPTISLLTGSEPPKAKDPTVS
For another assay, the target named is T7, SPIC (Homo sapiens, UniProt Q8N5J4 1-248).
T7 sequence: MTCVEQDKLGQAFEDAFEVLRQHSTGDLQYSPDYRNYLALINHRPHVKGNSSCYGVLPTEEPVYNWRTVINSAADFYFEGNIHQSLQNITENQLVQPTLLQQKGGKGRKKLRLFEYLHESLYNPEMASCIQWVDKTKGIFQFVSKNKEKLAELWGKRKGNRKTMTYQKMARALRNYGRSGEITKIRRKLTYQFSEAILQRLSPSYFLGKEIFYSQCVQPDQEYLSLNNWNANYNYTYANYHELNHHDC
Particulars: protein: recombinant; tags: N-terminal GST; dsDNA, one strand shown. In short, it runs like this:
as §1

The target of the next assay is ELF4 (Homo sapiens, UniProt Q99607 1-663). The following applies: protein: recombinant; tags: N-terminal GST; dsDNA, one strand shown. In a few lines:
as §1

The target in another assay is T8, ELK4 (Homo sapiens, UniProt P28324-2 1-405).
T8 sequence: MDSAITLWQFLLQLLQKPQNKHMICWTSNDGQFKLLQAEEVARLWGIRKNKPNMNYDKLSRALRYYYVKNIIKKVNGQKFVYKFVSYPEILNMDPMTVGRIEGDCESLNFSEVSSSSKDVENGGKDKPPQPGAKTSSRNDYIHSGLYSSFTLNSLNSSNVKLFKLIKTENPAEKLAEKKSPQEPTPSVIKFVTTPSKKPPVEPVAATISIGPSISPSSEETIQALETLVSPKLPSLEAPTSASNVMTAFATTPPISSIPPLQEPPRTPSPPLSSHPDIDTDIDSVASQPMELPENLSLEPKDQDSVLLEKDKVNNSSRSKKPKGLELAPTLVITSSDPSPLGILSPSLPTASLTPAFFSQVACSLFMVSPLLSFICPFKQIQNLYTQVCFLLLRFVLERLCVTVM
The following applies: protein: recombinant; tags: N-terminal GST; dsDNA, one strand shown. In short, it runs like this:
as §1

The target in the next assay is T9, ETV2 (Homo sapiens, UniProt O00321 1-342).
T9 sequence: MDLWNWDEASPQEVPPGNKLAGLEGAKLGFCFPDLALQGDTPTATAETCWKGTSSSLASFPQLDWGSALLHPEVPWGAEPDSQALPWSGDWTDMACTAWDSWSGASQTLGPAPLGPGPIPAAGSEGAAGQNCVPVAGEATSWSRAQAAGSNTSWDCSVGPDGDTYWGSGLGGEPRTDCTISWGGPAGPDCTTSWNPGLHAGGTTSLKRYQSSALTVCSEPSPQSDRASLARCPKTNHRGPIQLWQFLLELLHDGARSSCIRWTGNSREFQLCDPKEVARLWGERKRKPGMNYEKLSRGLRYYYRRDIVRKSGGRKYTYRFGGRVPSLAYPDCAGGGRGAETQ
Particulars: protein: recombinant; tags: N-terminal GST; dsDNA, one strand shown. In short, it runs like this:
as §1

For a further assay, the target named is CRX (Homo sapiens, UniProt O43186 1-299). The following applies: protein: recombinant; tags: N-terminal GST; dsDNA, one strand shown. In short, it runs like this:
as §1

The next assay concerns the target ETV1 (Homo sapiens, UniProt P50549 1-477). The following applies: protein: recombinant; tags: N-terminal GST; dsDNA, one strand shown. In a few lines: as §1

Chain of CRX (O43186 whole entry): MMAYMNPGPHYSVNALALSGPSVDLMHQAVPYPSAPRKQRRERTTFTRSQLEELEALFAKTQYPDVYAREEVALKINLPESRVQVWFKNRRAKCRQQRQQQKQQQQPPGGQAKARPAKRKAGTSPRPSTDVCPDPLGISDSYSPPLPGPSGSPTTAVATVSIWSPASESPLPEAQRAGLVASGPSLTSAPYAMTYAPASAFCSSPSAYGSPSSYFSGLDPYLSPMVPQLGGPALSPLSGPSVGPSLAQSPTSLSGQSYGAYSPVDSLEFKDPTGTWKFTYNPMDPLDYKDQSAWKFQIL
Chain of ETV1 (P50549 whole entry): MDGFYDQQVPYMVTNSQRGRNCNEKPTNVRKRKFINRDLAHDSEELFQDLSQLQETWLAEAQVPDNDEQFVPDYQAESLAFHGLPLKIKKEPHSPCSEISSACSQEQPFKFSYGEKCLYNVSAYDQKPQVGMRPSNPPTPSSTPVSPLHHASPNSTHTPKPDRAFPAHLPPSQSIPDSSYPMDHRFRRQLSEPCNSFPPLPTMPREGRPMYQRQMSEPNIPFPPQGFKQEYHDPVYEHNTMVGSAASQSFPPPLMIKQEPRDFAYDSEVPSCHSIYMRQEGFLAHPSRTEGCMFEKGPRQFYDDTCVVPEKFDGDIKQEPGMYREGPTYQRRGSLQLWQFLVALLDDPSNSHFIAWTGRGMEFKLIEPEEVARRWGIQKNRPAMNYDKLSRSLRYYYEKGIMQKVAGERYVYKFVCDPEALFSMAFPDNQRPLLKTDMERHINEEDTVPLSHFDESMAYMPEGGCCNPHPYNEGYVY
Chain of ELF4 (Q99607 whole entry): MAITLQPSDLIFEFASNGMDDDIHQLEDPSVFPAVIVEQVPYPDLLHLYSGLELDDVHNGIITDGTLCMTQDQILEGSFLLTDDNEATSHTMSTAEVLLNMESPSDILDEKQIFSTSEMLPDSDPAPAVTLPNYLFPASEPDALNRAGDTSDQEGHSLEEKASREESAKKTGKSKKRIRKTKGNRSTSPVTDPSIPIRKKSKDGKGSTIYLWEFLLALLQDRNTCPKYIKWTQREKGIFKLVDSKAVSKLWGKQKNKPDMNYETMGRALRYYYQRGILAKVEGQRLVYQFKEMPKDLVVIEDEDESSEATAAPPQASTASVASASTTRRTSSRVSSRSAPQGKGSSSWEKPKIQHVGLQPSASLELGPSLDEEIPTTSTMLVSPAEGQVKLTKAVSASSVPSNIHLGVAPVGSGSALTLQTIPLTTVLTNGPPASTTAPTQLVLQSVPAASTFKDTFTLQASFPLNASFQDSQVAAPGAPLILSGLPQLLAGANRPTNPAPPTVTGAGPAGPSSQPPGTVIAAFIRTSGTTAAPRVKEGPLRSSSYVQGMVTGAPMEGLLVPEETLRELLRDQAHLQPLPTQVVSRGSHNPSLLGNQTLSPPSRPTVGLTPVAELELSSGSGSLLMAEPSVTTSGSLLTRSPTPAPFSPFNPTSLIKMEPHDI
Chain of SPIB (Q01892 whole entry): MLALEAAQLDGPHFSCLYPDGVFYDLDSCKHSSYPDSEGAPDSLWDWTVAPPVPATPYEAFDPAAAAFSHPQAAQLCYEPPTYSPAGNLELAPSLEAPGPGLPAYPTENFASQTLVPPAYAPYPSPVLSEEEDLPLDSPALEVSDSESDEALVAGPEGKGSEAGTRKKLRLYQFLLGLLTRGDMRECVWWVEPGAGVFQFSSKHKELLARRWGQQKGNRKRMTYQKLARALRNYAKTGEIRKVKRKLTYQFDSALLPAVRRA
Chain of ETV5 (P41161 whole entry): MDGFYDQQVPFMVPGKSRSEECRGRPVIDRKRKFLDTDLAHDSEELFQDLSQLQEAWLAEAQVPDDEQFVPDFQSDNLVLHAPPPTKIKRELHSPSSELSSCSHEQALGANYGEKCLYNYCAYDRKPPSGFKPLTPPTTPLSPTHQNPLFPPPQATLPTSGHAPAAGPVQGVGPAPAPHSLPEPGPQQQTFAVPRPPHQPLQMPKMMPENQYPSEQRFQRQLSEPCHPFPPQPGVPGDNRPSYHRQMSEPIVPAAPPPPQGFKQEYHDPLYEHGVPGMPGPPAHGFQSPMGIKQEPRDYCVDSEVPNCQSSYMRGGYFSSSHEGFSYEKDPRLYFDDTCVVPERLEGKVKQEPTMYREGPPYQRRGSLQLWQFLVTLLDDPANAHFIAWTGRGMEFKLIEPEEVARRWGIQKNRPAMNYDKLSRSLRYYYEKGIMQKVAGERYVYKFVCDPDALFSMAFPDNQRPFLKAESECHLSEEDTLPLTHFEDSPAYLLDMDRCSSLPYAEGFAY

With TTCGCG, the binding signal was 1.13 fold enrichment (6-mer frequency, TF over GST control) with FLI1; 1.07 fold enrichment (6-mer frequency, TF over GST control) in the assay with ELK1; 1.08 fold enrichment (6-mer frequency, TF over GST control) with ERG; 1.14 fold enrichment (6-mer frequency, TF over GST control) with ELF1; 1.21 fold enrichment (6-mer frequency, TF over GST control) with EHF; 1.18 fold enrichment (6-mer frequency, TF over GST control) with SPI1. Also, the binding signal with SPIB was 1.14 fold enrichment (6-mer frequency, TF over GST control); in the assay with ELK3, 1.15 fold enrichment (6-mer frequency, TF over GST control); in the assay with FEV it was 1.09 fold enrichment (6-mer frequency, TF over GST control); with ETV5 it was 1.04 fold enrichment (6-mer frequency, TF over GST control); with HSF1 it was 1.98 fold enrichment (6-mer frequency, TF over GST control); with SPIC it was 1.16 fold enrichment (6-mer frequency, TF over GST control). Also, the binding signal was 1.06 fold enrichment (6-mer frequency, TF over GST control) with ELF4; 1.26 fold enrichment (6-mer frequency, TF over GST control) in the assay with ELK4; 1.2 fold enrichment (6-mer frequency, TF over GST control) with ETV2; 1.29 fold enrichment (6-mer frequency, TF over GST control) with CRX; 1.02 fold enrichment (6-mer frequency, TF over GST control) with ETV1.
